# Source: PubChem BioAssay (NCI)
# This is part of a sample that, as a whole, favours compounds with a hit. Of some 83,000 tested, about 20% had one in any assay.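 48-hour exposure, single concentration, 96-well plates; percent growth endpoint where 0 means no net growth. Active: below 10.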 Unmarked numbers belong to inactive results. Calls of active or inactive are those of the source.
# Assays:
# Assay in all cases: NCI-60 one-dose screen, 48 h (100 = growth as untreated, 0 = no growth, -100 = all killed)
# Details in all cases: 10 µM
# [1] = test system: NCI-H23 lung
# [2] = test system: NCI-H226 lung
# [3] = test system: HOP-62 NSCLC
# [4] = test system: NCI-H460 lung
# [5] = test system: HOP-92 NSCLC
# [6] = test system: NCI-H522 lung
# [7] = test system: 786-0 renal
# [8] = test system: COLO 205 colon
# [9] = test system: DU-145 prostate
# [10] = test system: K-562 leukemia
# [11] = test system: MALME-3M melanoma
# [12] = test system: MDA-MB-231 breast
# [13] = test system: RXF 393 renal
# [14] = test system: SF-268 CNS
# [15] = test system: SF-295 CNS
# [16] = test system: SF-539 CNS
# [17] = test system: UACC-257 melanoma
# [18] = test system: M14 melanoma
# [19] = test system: A549/ATCC NSCLC
SMILES,growth [1],growth [2],growth [3],growth [4],growth [5],growth [6],growth [7],growth [8],growth [9],growth [10],growth [11],growth [12],growth [13],growth [14] [%],growth [15],growth [16],growth [17],growth [18],growth [19]
COc1cc(-c2nc3ccccc3o2)cc(CN2CCCCC2)c1O,22.1%,78.8%,49.7%,31.7%,103%,65.9%,94.7%,113%,12.9%,32.7%,28.9%,70.9%,94.8%,68.2,32.5%,83.5%,75.2%,34.9%,
Cc1ccc(NCCN(C)CC(C)O)c2c(=O)c3ccccc3sc12 (stereo unspecified),57.4%,66.1%,48%,15.6%,32.4%,44.4%,40.5%,-43.3% (active),47.4%,0.188% (active),34.6%,36.9%,24.8%,56.6,53.3%,53.2%,45.9%,-49% (active),
NS(=O)(=O)Oc1ccc(-c2ccc3sccc3c2)cc1,94.2%,88.1%,104%,103%,104%,87.1%,106%,114%,104%,96.9%,106%,90%,100%,102,97.2%,98.9%,104%,100%,
COc1ccc(C2CC(c3cccs3)=NN2c2ccc(S(N)(=O)=O)cc2)cc1 (stereo unspecified),104%,90.7%,97.8%,84.2%,63.1%,69.6%,96.5%,,102%,67.6%,,91.9%,93.6%,97.6,95.8%,104%,30.5%,78.4%,
O=C(Cn1cc(CO)nn1)Nc1nc2ccccc2s1,101%,103%,101%,106%,106%,93.7%,103%,,113%,94.8%,93.8%,100%,112%,99,106%,95%,104%,94.7%,97.2%
COc1ccc2c(c1)C(=O)/C(=C/c1cccc(OCC(=O)c3ccc([N+](=O)[O-])cc3)c1)CO2,-15% (active),70.5%,77%,73.9%,60.9%,-53.4% (active),82.8%,,63.4%,-81.2% (active),30.4%,60.9%,,62.8,43.3%,27.8%,-49.4% (active),8.08% (active),23.7%
Cc1ccc(C(SCC(N)C(=O)O)(c2ccc(C)cc2)c2ccc(C)cc2)cc1 (stereo unspecified),18.3%,64.1%,-48.3% (active),3.09% (active),-15.3% (active),-66.2% (active),,0.644% (active),-39% (active),0.419% (active),,1.37% (active),,17.6,-13.8% (active),-29.7% (active),-18.5% (active),-74.5% (active),14.6%
COc1cc(/C=C2\CCCC3=C2N=C2SC(C)=CN2C3c2cc(OC)c(OC)c(OC)c2)cc(OC)c1OC (stereo unspecified),-30.4% (active),-56.7% (active),-19.6% (active),1.37% (active),55.4%,-21.8% (active),-18.1% (active),,-26.9% (active),20.4%,4.83% (active),18.9%,-71.9% (active),14.7,2.48% (active),7.53% (active),-27% (active),2.47% (active),-23.4% (active)
COc1ccccc1/C=N\N/C(N)=N\N=C\c1ccccc1OC,26.8%,48.5%,-24.8% (active),2.85% (active),48.9%,4.02% (active),7.99% (active),-10.9% (active),,2.34% (active),,21.7%,,41.4,5.03% (active),-35.5% (active),46.3%,-3.67% (active),
CC(C)(C)c1ccc(S(=O)(=O)Oc2ccc(NC(=O)C3CCCCC3)cc2)cc1,23%,45.4%,88.7%,44.2%,39.6%,25.4%,55.4%,32.4%,59.2%,27%,78.9%,72%,65.1%,70.6,22.8%,73.2%,,60.1%,
COc1ccc(C(=O)COc2cccc(/C=C3\Cc4ccccc4C3=O)c2)cc1,74.5%,73.4%,93.2%,111%,48.7%,56.6%,82.2%,124%,,80.5%,,66.5%,,77.2,87.1%,75.9%,83.5%,81.2%,
Cc1noc(C)c1CSc1ccccc1C(=O)N1CCN(c2cccc(C(F)(F)F)c2)CC1,67.9%,75.6%,91.5%,84.2%,68.1%,62%,87.5%,74.2%,95.7%,52.8%,84.5%,65.7%,99.8%,95.3,75.2%,87.4%,,71.6%,
COc1cc(-c2nn(-c3cccc(NC(=O)NCCNC(=O)c4ccccc4)c3)cc2-c2ccncc2)ccc1Cl,19.7%,9.31% (active),26.4%,13.5%,-0.717% (active),0.745% (active),-50.6% (active),,23%,5.31% (active),-9.9% (active),25.9%,-23.4% (active),27.7,-56.9% (active),-12.9% (active),17.1%,-5.48% (active),
CC(C)CCN(CCC(C)C)CC(=O)Nc1ccc(S(=O)(=O)c2ccc(NC(=O)CN(CCC(C)C)CCC(C)C)cc2)cc1,46.3%,76.7%,67.5%,48.2%,75%,-64.6% (active),18%,29.6%,54%,3.86% (active),19.4%,31%,24.9%,34.5,90.1%,21.4%,56.2%,31.6%,
O=C1CSC(=S)N1/N=C/c1ccc(Cl)s1,90.3%,106%,95.4%,107%,110%,96.2%,102%,107%,109%,105%,103%,99.4%,108%,91.9,100%,95.1%,110%,107%,
Cc1cc(Cl)ccc1Nc1nc(C(F)(F)F)ccc1C(=O)N/N=C/c1cccc(O)c1,43.8%,38.8%,44.2%,30.9%,48.1%,40.2%,-30.6% (active),28.2%,,20.7%,,39.7%,,39.3,6.71% (active),23.5%,44.1%,43.9%,
CC(C)=CCC/C(C)=C/CC/C(C)=C/CC/C=C(\C)CC/C=C(\C)CCC(=O)Nc1ccn(C2OC(CO)C(O)C2(F)F)c(=O)n1 (stereo unspecified),25.3%,50.3%,11.1%,6.85% (active),10.2%,26.1%,-11.2% (active),43.5%,,26.7%,,65.2%,,19.9,-41.3% (active),-22.3% (active),18.5%,2.42% (active),
O=C(COc1cccc(/C=C2\CSc3ccc(Cl)cc3C2=O)c1)c1ccc(Cl)cc1,75.1%,84.3%,83.6%,91.3%,15.6%,36.8%,94.6%,115%,,17.3%,,32%,,88.2,81.2%,80.3%,84.6%,94.7%,
